Assay results reported in PubChem BioAssay AID1159580 (chemical genetic matrix, 2015).
“And” between values parts separate entries of the source, which are not always exact repeats. Identical values can stand only once. Hit rate of the full screen: of about 5,500 compounds, about 2,000 (36%) were called active. About 18% were inconclusive and are not listed. Cut-off read from the data, not from the text of the source: active = normalized growth mostly below about 0.91 (no sharp cut-off); inconclusive = no clear call, values can overlap the other calls; inactive = mostly above about 0.92. This is one part of the list.

Test: chemical genetic growth profiling, strain panel (AID 1159580);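 note: tested at 20 µM; growth read once vehicle control cultures reached saturation at 30 °C; 1 = growth at the plate median or of vehicle wells; lower values mean less growth of the strain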
Settings: S. cerevisiae deletion strains, growth OD

Measured: normalized growth

ClC1=C(Cl)C2(Cl)C3C(Cl)C=CC3C1(Cl)C2(Cl)Cl (configuration not stated)
inactive: locus YAL013W, strain DEP1, active compounds read low 0.999 | locus YAL021C, strain ccr4, active compounds read low 0.99 | locus YAL026C, strain drs2, active compounds read low 0.999 | locus YAL030W, strain snc1, active compounds read low 1.01 | locus YBL061C, strain skt5, active compounds read low 1.01 | locus YBR009C, strain hhf1, active compounds read low 0.983 | locus YBR021W, strain FUR4, active compounds read low 0.987 | locus YBR023C, strain chs3, active compounds read low 0.998 | locus YBR171W, strain sec66, active compounds read low 0.994 | locus YBR229C, strain ROT2, active compounds read low 0.991 | locus YBR231C, strain swc5, active compounds read low 0.999 | locus YBR279W, strain paf1, active compounds read low 1 | locus YCL011C, strain gbp2, active compounds read low 0.996 | locus YCL016C, strain dcc1, active compounds read low 0.998 | locus YCL029C, strain bik1, active compounds read low 0.965 | locus YCL061C, strain MRC1, active compounds read low 0.996 | locus YCL069W, strain vba3, active compounds read low 1.01 | locus YCR088W, strain abp1, active compounds read low 0.998 | locus YDL005C, strain med2, active compounds read low 1.01 | locus YDL035C, strain GPR1, active compounds read low 0.962 | locus YDL040C, strain nat1, active compounds read low 1.01 | locus YDL074C, strain BRE1, active compounds read low 1 | locus YDL101C, strain DUN1, active compounds read low 0.989 | locus YDL134C, strain PPH21, active compounds read low 0.99 | locus YDL185W, strain tfp1, active compounds read low 0.983 | locus YDL192W, strain arf1, active compounds read low 0.98 | locus YDR001C, strain nth1, active compounds read low 1 | locus YDR069C, strain doa4, active compounds read low 0.981 | locus YDR101C, strain arx1, active compounds read low 0.992 | locus YDR137W, strain rgp1, active compounds read low 0.925 | locus YDR150W, strain NUM1, active compounds read low 0.995 | locus YDR162C, strain NBP2, active compounds read low 0.999 | locus YDR195W, strain ref2 0.913 | locus YDR297W, strain sur2, active compounds read low 1 | locus YDR318W, strain mcm21, active compounds read low 0.978 | locus YDR334W, strain swr1, active compounds read low 1.02 | locus YDR335W, strain msn5, active compounds read low 1.01 | locus YDR388W, active compounds read low 0.974 | locus YDR392W, strain spt3, active compounds read low 0.975 | locus YDR502C, strain sam2, active compounds read low 0.984 | locus YEL003W, strain gim4, active compounds read low 0.995 | locus YEL037C, strain rad23, active compounds read low 1.01 | locus YEL061C, strain CIN8 (second series), active compounds read low 1.01 | locus YEL061C, strain CIN8, active compounds read low 1 | locus YER015W, strain faa2, active compounds read low 0.992 | locus YER016W, strain bim1, active compounds read low 1 | locus YER110C, active compounds read low 0.978 | locus YER111C, strain swi4, active compounds read low 1 | locus YER155C, strain BEM2 (second series), active compounds read low 0.998 | locus YER155C, strain BEM2, active compounds read low 1.01 | locus YER167W, strain BCK2, active compounds read low 0.98 | locus YFR010W, strain ubp6, active compounds read low 0.995 | locus YGL078C, strain dbp3, active compounds read low 0.988 | locus YGL086W, strain mad1, active compounds read low 0.99 | locus YGL167C, strain pmr1, active compounds read low 0.998 | locus YGL173C, strain kem1, active compounds read low 0.993 | locus YGL227W, strain vid30, active compounds read low 1 | locus YGL240W, strain doc1, active compounds read low 0.986 | locus YGL248W, strain PDE1, active compounds read low 0.991 | locus YGL253W, strain hxk2, active compounds read low 0.999 | locus YGR078C, strain PAC10, active compounds read low 0.993 | locus YGR135W, strain pre9, active compounds read low 0.982 | locus YGR229C, strain SMI1, active compounds read low 0.985 | locus YGR252W, strain gcn5, active compounds read low 0.957 | locus YHR013C, strain ard1, active compounds read low 0.904 | locus YHR027C, strain rpn1, active compounds read low 0.995 | locus YHR030C, strain SLT2, active compounds read low 1 and 1.04 | locus YHR079C, strain IRE1 (second series), active compounds read low 0.973 | locus YHR079C, strain IRE1, active compounds read low 1 | locus YHR094C, strain hxt1, active compounds read low 0.988 | locus YHR129C, strain ARP1, active compounds read low 0.997 | locus YHR142W, strain chs7, active compounds read low 0.996 | locus YHR200W, strain rpn10, active compounds read low 0.987 | locus YIL066C, strain RNR3, active compounds read low 0.971 | locus YIL073C, strain SPO22, active compounds read low 0.922 | locus YIL125W, strain kgd1, active compounds read low 1 | locus YIR030C, strain dcg1, active compounds read low 0.989 | locus YJL092W, strain hpr5, active compounds read low 0.998 | locus YJL095W, strain BCK1 (second series), active compounds read low 1 | locus YJL095W, strain BCK1, active compounds read low 1.03 and 1.04 | locus YJL115W, strain asf1, active compounds read low 0.995 | locus YJL134W, strain LCB3, active compounds read low 0.984 | locus YJL154C, strain vps35, active compounds read low 1 | locus YJL164C, strain tpk1, active compounds read low 0.953 | locus YJL166W, strain qcr8, active compounds read low 0.943 | locus YJL168C, strain set2, active compounds read low 0.977 | locus YJL187C, strain SWE1 (second series), active compounds read low 0.989 | locus YJL187C, strain SWE1, active compounds read low 1.01 | locus YJR043C, strain POL32, active compounds read low 0.997 | locus YJR066W, strain TOR1, active compounds read low 0.961
active: locus YDR159W, strain sac3, active compounds read low 0.817 | locus YJL129C, strain trk1, active compounds read low 0.854
